Data on 42 compounds can be found in PMC4336329 (PLoS ONE, 2015).

Hit rate of the full screen: of about 310,000 compounds, about 2,200 (0.71%) showed an effect of 50% or more. Effects have a minus sign here. Only a selection was taken, and strong results are over-represented in it overall.

The target in this assay is human ether-à-go-go-related gene (hERG) potassium channel (human, UniProt Q12809). Kind of assay: primary screen, population patch clamp on CHO cells stably expressing hERG; higher = less effect of the substance.
human ether-à-go-go-related gene (hERG) potassium channel, sequence (Q12809 whole entry, looked up): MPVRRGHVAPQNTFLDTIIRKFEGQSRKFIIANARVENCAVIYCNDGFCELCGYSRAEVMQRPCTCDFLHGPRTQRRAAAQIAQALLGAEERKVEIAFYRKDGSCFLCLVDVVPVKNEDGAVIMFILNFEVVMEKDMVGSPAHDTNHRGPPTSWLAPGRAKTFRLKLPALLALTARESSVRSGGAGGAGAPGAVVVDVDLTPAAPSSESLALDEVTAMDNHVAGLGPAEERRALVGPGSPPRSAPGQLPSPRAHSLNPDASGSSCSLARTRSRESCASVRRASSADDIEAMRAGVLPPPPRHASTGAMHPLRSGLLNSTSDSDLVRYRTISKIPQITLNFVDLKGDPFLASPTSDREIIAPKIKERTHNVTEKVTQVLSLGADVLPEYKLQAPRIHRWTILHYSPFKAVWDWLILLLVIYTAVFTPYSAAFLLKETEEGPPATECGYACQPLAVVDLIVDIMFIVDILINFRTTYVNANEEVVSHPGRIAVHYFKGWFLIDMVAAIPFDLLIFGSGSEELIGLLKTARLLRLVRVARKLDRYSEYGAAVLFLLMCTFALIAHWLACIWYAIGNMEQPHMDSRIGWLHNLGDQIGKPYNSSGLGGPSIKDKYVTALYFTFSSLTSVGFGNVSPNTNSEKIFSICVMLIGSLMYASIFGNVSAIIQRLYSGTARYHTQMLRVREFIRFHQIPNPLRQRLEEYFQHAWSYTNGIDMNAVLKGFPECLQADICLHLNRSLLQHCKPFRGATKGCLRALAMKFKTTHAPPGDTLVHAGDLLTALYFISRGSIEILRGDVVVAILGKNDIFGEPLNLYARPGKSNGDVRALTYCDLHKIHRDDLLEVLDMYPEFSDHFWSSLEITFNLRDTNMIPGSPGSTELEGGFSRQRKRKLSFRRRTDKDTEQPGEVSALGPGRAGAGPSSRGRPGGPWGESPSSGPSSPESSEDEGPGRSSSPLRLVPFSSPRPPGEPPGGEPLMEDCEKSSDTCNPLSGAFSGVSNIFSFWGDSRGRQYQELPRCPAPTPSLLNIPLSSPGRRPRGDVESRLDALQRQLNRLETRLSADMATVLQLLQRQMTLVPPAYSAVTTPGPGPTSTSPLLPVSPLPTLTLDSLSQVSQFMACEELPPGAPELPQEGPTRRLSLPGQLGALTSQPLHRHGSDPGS
Turning to `COc1ccc(CNCc2c(F)cccc2F)cc1OC.O=C(O)C(=O)O`, the “hERG current change (%, negative = inhibition) at 1uM” value was 14.6%. With `O=C(Nc1cc(Cl)ccc1N1CCOCC1)c1cc2ccccc2o1` the figure was 8.14%; with `C/C(CC(=O)Nc1ccc(N(C)C)cc1)=N\NC(=O)c1ccc(C(C)(C)C)cc1`, 15.5%. The figure for `O=C(Nc1ccc(S(=O)(=O)NC2CCCCC2)cc1)c1ccc(Br)o1` is 1.61%.

`COc1ccc(N2C(=O)C(Cl)=C(N3CCCC(C)C3)C2=O)cc1` (stereo not drawn): the “hERG current change (%, negative = inhibition) at 1uM” value turned out to be 9.04%. With `O=C(CSc1nnc(-c2ccccc2)n1-c1ccccc1)NCc1ccco1`, the “hERG current change (%, negative = inhibition) at 1uM” value is given as 7.59%. The figure for `O=C(CC1CCCCC1)NCc1ccco1` is 7.39%. The figure for `COc1ccc(C(CCNCc2ccc(N(C)C)cc2)c2ccccc2OC)cc1` (stereo not drawn) is -18.4%; for `O=C1NC(c2ccc3c(c2)OCO3)Oc2ccccc21` (stereo not drawn) it is 7.7%; for `CCOC(=O)C1CCN(Cc2ccc(-c3ccccc3)cc2)CC1` it is 8.54%. `O=C(Nc1ccc(-c2csc(-c3ccccc3)n2)cc1)c1ccccc1Cl`: the “hERG current change (%, negative = inhibition) at 1uM” value is 16.9%. On to `O=C(CCC(=O)N1CCOc2ccc(Cl)cc21)NCCCN1CCN(Cc2ccccc2)CC1`, for which the “hERG current change (%, negative = inhibition) at 1uM” value is -63.7%.

Regarding `COc1ccccc1CN1C2CCCC1CC(NC(=O)/C=C/c1ccccc1)C2` (stereo not drawn), the “hERG current change (%, negative = inhibition) at 1uM” value is -43.8%. Consider `O=C(O)C(=O)O.c1ccc(COc2ccc(OCCCN3CCCCC3)cc2)cc1`, for which the “hERG current change (%, negative = inhibition) at 1uM” value is recorded as -57.7%. For the compound `O=C(NC(CC(=O)N1CCN(c2ccc([N+](=O)[O-])cc2)CC1)c1ccccc1)c1ccccc1Cl` (stereo not drawn), the “hERG current change (%, negative = inhibition) at 1uM” value is -69%. With `CCN(CC)CCCNC(=O)CNC(=O)c1nn(-c2ccc(OC)cc2)c(=O)c2ccccc12` the figure was 17.5%. Take `COc1ccc(S(=O)(=O)N2CCN(Cc3ccc(Cl)cc3)CC2)cc1`: the “hERG current change (%, negative = inhibition) at 1uM” value was determined as -4.05%. On to `O=C(O)CC(c1cccc(O)c1)N1Cc2ccccc2C1=O` (stereo not drawn), for which the “hERG current change (%, negative = inhibition) at 1uM” value is 12%. The figure for `COc1ccc(/C=C(\NC(=O)c2ccc(C)cc2)C(=O)NCCCn2ccnc2)cc1` is -91.7%; for `CCOC(=O)c1c(NC(=O)CN2CCCCC2)sc2c1CCN(C(=O)OCC)C2` it is 2.11%; for `Cl.O=C(NC(=S)NC1CCN(Cc2ccccc2)CC1)c1ccc(F)cc1` it is -57.5%. The figure for `CCCCNC(=O)N1CCN(c2ccccc2OC)CC1` is 5.81%. With `CCn1c(=N)n(CC(O)COc2ccc(C)cc2)c2ccccc21.Cl` (stereo not drawn) the figure was -16.8%. In the case of `O=C(NNS(=O)(=O)c1ccc(F)cc1)C1CC(c2cccnc2)=NO1` (stereo not drawn), the “hERG current change (%, negative = inhibition) at 1uM” value is 14.8%.

Regarding `CC(Sc1nnc(C2CC2)n1C1CC1)C(=O)N(C)Cc1cccc(F)c1` (stereo not drawn), the “hERG current change (%, negative = inhibition) at 1uM” value was -2.8%. The figure for `COCCCN1C(=O)C(=O)/C(=C(/O)c2ccc(S(=O)(=O)N3CCOCC3)cc2)C1c1ccc(F)cc1` (stereo not drawn) is 6.04%; for `Brc1cccc(CNc2nc3ccccc3n2CCN2CCOCC2)c1` it is -56.7%.

Regarding `CCNc1nc(NCC)nc(N/N=C/c2ccc(Br)cc2)n1`, the “hERG current change (%, negative = inhibition) at 1uM” value is on record as 8.67%.

For the compound `NC(=O)CSc1nc(-c2ccccc2)c(-c2ccccc2)o1`, the “hERG current change (%, negative = inhibition) at 1uM” value is 8.48%.

For `CC(C)=CCc1c(O)cc2c(c1O)C(=O)CC(c1ccccc1)O2` (stereo not drawn), the “hERG current change (%, negative = inhibition) at 1uM” value is listed as 12.9%. Regarding `CCCC[C@@H]1C[C@H]1[C@@H](NC(=O)c1ccco1)c1ccc(Cl)cc1`, the “hERG current change (%, negative = inhibition) at 1uM” value is reported as 6.22%. The figure for `COc1ccccc1/C=C/CN1CCC(Oc2ccc(C(=O)N3CCCC3)cc2)CC1` is 10.1%; for `COc1cc(OC)cc(C(=O)N[C@H](C(=O)OCC(=O)NC(=O)c2cccn2C)C(C)C)c1` it is 6.95%; for `COc1ccc(S(=O)(=O)N2CCN(C/C=C/c3ccccc3)CC2)cc1NC(C)=O` it is -54.2%. With `CCOC(=O)c1ccc(NC(=S)N(CCCN2CCN(CC)CC2)Cc2ccco2)cc1` the figure was -45.4%; with `Cc1nnc(SCc2nnc(-c3ccccc3Br)o2)s1`, 18.8%; with `COc1ccc(NC(=O)CN2C(=O)C(C)SC(C)C2=O)cc1` (stereo not drawn), 6.14%.

`Clc1ccc(-c2nnc(NCCN3CCCC3)c3ccccc23)cc1`: the “hERG current change (%, negative = inhibition) at 1uM” value is -55.1%. The figure for `C=CCS/C(N)=N\N=C\c1c(O)ccc2ccccc12` is 13.3%; for `O=C(Cn1ncc2c1-c1ccccc1OC2)N1CCN(Cc2ccc3c(c2)OCO3)CC1` it is -31%. With `Cc1cc(Cl)cc(Cl)c1CNc1c([N+](=O)[O-])c(=O)oc2ccccc12` the figure was 7.59%; with `O=C(Nc1ccc(N2CCN(C(=O)c3cccs3)CC2)cc1)c1ccc(Br)o1`, -52.7%.
